Experimental data reported in the supplement of paper PMC12024424.
Where a name gives a salt, the structure may show the parent alone.

System: Staphylococcus aureus Sa2 (MRSA, cystic fibrosis isolate)
Assay: growth reduction vs untreated control (OD550); higher = stronger antibacterial activity
Details: 0.1 mM; 24 h
Experimental: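 Single-dose screen of the MedChem Express Drug Repurposing Library (0.1 mM, 1% DMSO) against planktonic MRSA S. aureus Sa2 (CF isolate) in TSB in 96-well plates, 37 °C aerobic, 24 h. Assays were run in triplicate and repeated twice.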

Compound	growth reduction [%]
Cc1ccc(C(=O)N(CCCN)[C@@H](c2nc3cc(Cl)ccc3c(=O)n2Cc2ccccc2)C(C)C)cc1 [Ispinesib]	100
COc1cccc2c1c(O)c(C(=O)N(C)c1ccc(C(F)(F)F)cc1)c(=O)n2C [Tasquinimod]	92.4
O=C(O)c1ccccc1Nc1cccc(C(F)(F)F)c1 [Flufenamic acid]	93.6
CC1=CC(=O)c2ccccc2C1=O [Menadione]	96.7
CSc1ccc(OCc2ncc([N+](=O)[O-])n2C)cc1 [Fexinidazole]	98.5
O=c1ccc2ccc(O)c(O)c2o1 [Daphnetin]	94.5
NC(N)=NC(=O)c1nc(Cl)c(N2CCCCCC2)nc1N [5-(N,N-Hexamethylene)-amiloride]	100
O=C(NC1CCN(CCCCC2(C(=O)NCC(F)(F)F)c3ccccc3-c3ccccc32)CC1)c1ccccc1-c1ccc(C(F)(F)F)cc1 [Lomitapide]	100
Cc1ccc(C(=O)c2cc(O)c(O)c([N+](=O)[O-])c2)cc1 [Tolcapone]	100
O=C(O)c1ccc(-n2nc(-c3ccccc3O)nc2-c2ccccc2O)cc1 [Deferasirox]	96.2
O=C(O)CNC(=O)c1nc(Cl)c2ccccc2c1O	100
COc1ccc(Cl)c(Nc2nc3ccccc3nc2NS(=O)(=O)c2cccc(NC(=O)C(C)(C)N)c2)c1 [Pilaralisib]	100
Clc1ccc(CSC(Cn2ccnc2)c2ccc(Cl)cc2Cl)cc1 (stereo not given) [Sulconazole (mononitrate)]	100
Clc1ccc(CSC(Cn2ccnc2)c2ccc(Cl)cc2Cl)cc1 (stereo not given) [Sulconazole (nitrate)]	93.4
CCOc1cc(CC(=O)N[C@@H](CC(C)C)c2ccccc2N2CCCCC2)ccc1C(=O)O [Repaglinide]	96.9
Clc1ccc(COC(Cn2ccnc2)c2ccc(Cl)cc2Cl)c(Cl)c1 (stereo not given) [Miconazole (nitrate)]	100
CCc1oc2ccccc2c1C(=O)c1cc(Br)c(O)c(Br)c1 [Benzbromarone]	100
Cc1cnc(NC(=O)Nc2cc(Br)c(C)cc2OC[C@@H]2CNCCO2)cn1 [Rabusertib]	100
COC(=O)N[C@H](C(=O)N1CCC[C@H]1c1nc(-c2ccc3c(c2)O[C@@H](c2ccccc2)n2c-3cc3cc(-c4c[nH]c([C@@H]5CCCN5C(=O)[C@@H](NC(=O)OC)C(C)C)n4)ccc32)c[nH]1)C(C)C [Elbasvir]	97.8
Nc1ccc(S(=O)(=O)Nc2cnc3c(Cl)cccc3n2)cc1 [Chloroquinoxaline sulfonamide]	91.6

Compound	growth reduction [%]
Cc1c(CN(C)C(=O)/C=C/c2cnc3c(c2)CCC(=O)N3)oc2ccccc12	100
O=C(O)c1cc(F)c2nc(N3[C@@H]4CC[C@H]3C[C@@H](OCc3c(-c5ccccc5OC(F)(F)F)noc3C3CC3)C4)sc2c1 [Tropifexor]	100
CSc1ccc2c(c1)N(CCC1CCCCN1C)c1ccccc1S2 (stereo not given) [Thioridazine (hydrochloride)]	100
C=CC(N)CCC(=O)O (stereo not given) [Vigabatrin (hydrochloride)]	100
OC(c1cc(C(F)(F)F)nc2c(C(F)(F)F)cccc12)C1CCCCN1 (stereo not given) [Mefloquine (hydrochloride)]	100
CCN1CCN(Cc2ccc(-c3cc4c(N[C@H](C)c5ccccc5)ncnc4[nH]3)cc2)CC1	100
CCCCCOc1ccccc1/C(=C\SC)n1ccnc1 [Neticonazole (hydrochloride)]	100
O=c1[nH]c(=O)n([C@H]2C[C@H](O)[C@@H](CO)O2)cc1F [Floxuridine]	100
C=CC(=O)N1CC[C@@H](Oc2nc(Nc3ccc(N4CCC(N5CCN(C)CC5)CC4)cc3)c(C(N)=O)nc2CC)C1 [Naquotinib (mesylate)]	99.6
Cc1cc(Nc2ncnc3ccc(NC4=NC(C)(C)CO4)cc23)ccc1Oc1ccn2ncnc2c1 [Tucatinib]	91.9
Cc1cccc(/C=N/Nc2cc(N3CCOCC3)nc(OCCc3ccccn3)n2)c1 [Apilimod]	100
O=C(c1ccc(F)c(F)c1Nc1ccc(I)cc1F)N1CC(O)([C@@H]2CCCCN2)C1 [Cobimetinib]	100
CC(C)(C)Cn1c(N)nc2ccc(-c3[nH]c(C(C)(C)C)nc3-c3ccc(F)cc3)nc21 [Ralimetinib dimesylate]	100
O=C(O)CNC(=O)c1c(=O)cc(CCc2ccccc2)n2[nH]cnc12 [Enarodustat]	93.3
Cc1cc(C)cc([C@@H]2CCCN2Cc2ccc(Oc3ccc(C(N)=O)cc3F)cc2)c1 [Aticaprant]	100
NC(=O)N1c2ccccc2C[C@H](O)c2ccccc21 [Eslicarbazepine]	92.7
CCN(CC)CCN(Cc1ccc(-c2ccc(C(F)(F)F)cc2)cc1)C(=O)Cn1c(SCc2ccc(F)cc2)nc(=O)c2c1CCC2 [Darapladib]	100
Cc1cc(C2CCCCC2)n(O)c(=O)c1 [Ciclopirox]	99.3
CC(=O)[C@]1(O)Cc2c(O)c3c(c(O)c2[C@@H](O[C@H]2C[C@H](N)[C@H](O)[C@H](C)O2)C1)C(=O)c1ccccc1C3=O [Idarubicin (hydrochloride)]	98.1
Clc1ccccc1C(c1ccccc1)(c1ccccc1)n1ccnc1 [Clotrimazole]	100
